Experimental data reported in PubChem BioAssay (Tox21).
Results filed as inconclusive are left out. The source made the active and inactive calls. Unless noted, calls come from the whole dose curve; as a rule, active = well fitted curve in the direction sought with a large enough effect in the repeat runs; inconclusive = weak or mixed curves; inactive = no such curve, though single readings can be large; an effect the other way counts as inactive or inconclusive.

How the values were obtained:
[1] = qHTS assay to identify small molecule that activate the aryl hydrocarbon receptor (AhR) signaling pathway - cell viability counter screen (AID 743086);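 note: HepG2 liver cells carrying the AhR DRE luciferase reporter; series mostly up to about 70 µM; nearly all actives have a fitted effect of over 45% in size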
Outline: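 HepG2-AhR-luc (HG2L7.5c1) cells, 4000/well, were preincubated 5 h at 37C, exposed to compound in qHTS format for 24 hr at 37C, then given CellTiter-Fluor for 30 min; viability was read as fluorescence in the reporter wells.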

[2] = target: Peroxisome proliferator-activated receptor gamma (Homo sapiens) (UniProt P37231); experiment: qHTS assay to identify small molecule agonists of the peroxisome proliferator-activated receptor gamma (PPARg) signaling pathway (AID 743094; active = well fitted activation curve with a large enough effect in the signal ratio in the repeat runs, not every such curve was filed as active; the % refers to the signal ratio)
Chain of Peroxisome proliferator-activated receptor gamma (Homo sapiens) (P37231 whole entry, looked up): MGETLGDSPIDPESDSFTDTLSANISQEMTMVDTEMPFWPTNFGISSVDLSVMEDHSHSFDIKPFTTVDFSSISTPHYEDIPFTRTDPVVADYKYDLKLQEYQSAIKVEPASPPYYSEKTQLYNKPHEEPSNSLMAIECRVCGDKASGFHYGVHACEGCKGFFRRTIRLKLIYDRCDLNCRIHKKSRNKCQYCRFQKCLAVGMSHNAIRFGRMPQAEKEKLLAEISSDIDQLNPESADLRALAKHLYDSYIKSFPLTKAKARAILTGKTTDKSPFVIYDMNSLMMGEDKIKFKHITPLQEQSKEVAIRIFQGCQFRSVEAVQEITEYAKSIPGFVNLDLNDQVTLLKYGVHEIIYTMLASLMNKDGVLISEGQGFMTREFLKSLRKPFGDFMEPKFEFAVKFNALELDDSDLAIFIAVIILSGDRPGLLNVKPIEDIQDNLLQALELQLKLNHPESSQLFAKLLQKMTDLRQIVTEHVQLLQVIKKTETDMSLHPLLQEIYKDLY
Outline: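 Cell-based bla reporter, HEK293H background, PPARg-driven UAS. Pre-incubation 5 h, 37C, 5% CO2. Compound 17 h, 37C. Substrate 1 h RT; fluorescence.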

[3] = target: Peroxisome proliferator-activated receptor gamma (Homo sapiens) (UniProt P37231); experiment: qHTS assay to identify small molecule antagonists of the peroxisome proliferator-activated receptor gamma (PPARg) signaling pathway (AID 743191; calls by dose curve; note: series mostly up to about 63 µM; nearly all actives have a fitted effect of over 30% in size)
Outline: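 GeneBLAzer PPARg UAS-bla HEK293H cells carrying a UAS-driven beta-lactamase reporter were plated at 3000 cells/well, preincubated 5 h at 37C, then given compound for 17 h at 37C; LiveBLAzer B/G FRET substrate was read after 1 h at room temperature.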

[4] = qHTS assay to identify small molecule antagonists of the peroxisome proliferator-activated receptor gamma (PPARg) signaling pathway - cell viability counter screen (AID 743194); note: nearly all actives have a fitted effect of over 55% in size
Outline: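 PPARg-UAS-bla HEK293H cells were plated, rested 5 h at 37 C, then treated with compounds plus rosiglitazone (50 nM final) for 17 h at 37 C; viability was then read by CellTiter-Glo luminescence after 30 min at room temperature.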

[5] = qHTS assay for small molecule agonists of the antioxidant response element (ARE) signaling pathway (AID 743202; active = well fitted activation curve with a large enough effect in the signal ratio in the repeat runs, not every such curve was filed as active; the % refers to the signal ratio)
Outline: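 Following a 16 h, 37 C exposure of reporter HepG2 cells (ARE-driven beta-lactamase, 2,000 cells/well) to compounds, FRET substrate was applied for 2 h at room temperature and fluorescence intensity recorded.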

[6] = qHTS assay for small molecule agonists of the antioxidant response element (ARE) signaling pathway - cell viability counter screen (AID 743203; calls by dose curve; note: nearly all actives have a fitted effect of over 55% in size)
Outline: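 Measured in the same wells as the beta-lactamase ARE reporter, this read-out is CellTiter-Glo luminescence from HepG2 ARE-bla cells given compounds for 16 hrs.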

[7] = qHTS assay to identify small molecule agonists of the peroxisome proliferator-activated receptor delta (PPARd) signaling pathway - cell viability counter screen (AID 743211); note: nearly all actives have a fitted effect of over 55% in size
Outline: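 Counter screen for cytotoxicity run in parallel with the PPARd reporter screen. Beta-lactamase reporter HEK293H cells exposed to compounds 17 h; ATP-based CellTiter-Glo luminescence quantified viability.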

[8] = target: Peroxisome proliferator-activated receptor delta (Homo sapiens) (UniProt Q03181); experiment: qHTS assay to identify small molecule agonists of the peroxisome proliferator-activated receptor delta (PPARd) signaling pathway (AID 743212; calls by dose curve)
Chain of Peroxisome proliferator-activated receptor delta (Homo sapiens) (Q03181 whole entry, looked up): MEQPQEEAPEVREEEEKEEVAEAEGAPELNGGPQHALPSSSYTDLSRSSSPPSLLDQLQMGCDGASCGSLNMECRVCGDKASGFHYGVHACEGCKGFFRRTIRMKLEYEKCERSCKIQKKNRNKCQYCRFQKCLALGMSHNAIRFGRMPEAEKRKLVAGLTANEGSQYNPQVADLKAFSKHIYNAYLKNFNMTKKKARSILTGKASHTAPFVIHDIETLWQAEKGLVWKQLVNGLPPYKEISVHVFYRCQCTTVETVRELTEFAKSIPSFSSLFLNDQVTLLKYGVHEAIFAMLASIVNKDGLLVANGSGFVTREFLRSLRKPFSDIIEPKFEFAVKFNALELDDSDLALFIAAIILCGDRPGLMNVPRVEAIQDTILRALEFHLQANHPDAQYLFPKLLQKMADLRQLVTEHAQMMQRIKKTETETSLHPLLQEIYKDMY
Outline: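 Beta-lactamase reporter read by fluorescence (LiveBLAzer B/G FRET, 2 h, room temperature). Test agents, in DMSO, incubated at 37 C with PPARd-bla HEK293H cells.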

[9] = qHTS assay to identify small molecule antagonists of the peroxisome proliferator-activated receptor delta (PPARd) signaling pathway - cell viability counter screen (AID 743213); note: nearly all actives have a fitted effect of over 50% in size
Outline: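 Same-well viability: cells pre-incubated 5 h, dosed with compound plus 300 nM L165041, kept 17 h at 37 C, FRET substrate 2 h RT, then CellTiter-Glo 30 min RT and luminescence.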

[10] = target: Peroxisome proliferator-activated receptor delta (Homo sapiens) (UniProt Q03181); experiment: qHTS assay to identify small molecule antagonists of the peroxisome proliferator-activated receptor delta (PPARd) signaling pathway (AID 743215; active = well fitted inhibition curve with a large enough effect in the signal ratio in the repeat runs, not every such curve was filed as active; the % refers to the signal ratio;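 note: cells stimulated with agonist L165041 at 300 nM final during compound exposure; series mostly up to about 62 µM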)
Outline: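 Fluorescence from cleaved LiveBLAzer B/G FRET substrate (2 h, room temperature) reports PPARd-driven beta-lactamase in HEK293H UAS-bla cells. Cells had been treated 17 h at 37 C with compound plus 300 nM final L165041.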

[11] = qHTS assay to identify small molecule antagonists of the farnesoid-X-receptor (FXR) signaling pathway - cell viability counter screen (AID 743221; active = well fitted cell-killing curve with a large enough effect in the repeat runs, not every such curve was filed as active; note: nearly all actives have a fitted effect of over 50% in size)
Outline: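 Multiplexed counter screen: viability of FXR-bla HEK 293T cells under agonist stimulation by chenodeoxycholic acid (50 uM, final) and test compound for 16 h at 37 C, measured by CellTiter-Glo luminescence in the reporter wells.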

[12] = qHTS assay to identify small molecule agonists of the vitamin D receptor (VDR) signaling pathway - cell viability counter screen (AID 743224); note: series mostly up to about 63 µM; nearly all actives have a fitted effect of over 50% in size
Outline: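 In parallel with the bla FRET readout, cytotoxicity toward VDR-bla cells after 16 h compound exposure was assessed by CellTiter-Glo, with luminescence recorded after a 30 min room-temperature incubation.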

[13] = target: Bile acid receptor (Homo sapiens) (UniProt Q96RI1); experiment: qHTS assay to identify small molecule antagonists of the farnesoid-X-receptor (FXR) signaling pathway (AID 743217; active = well fitted inhibition curve with a large enough effect in the signal ratio in the repeat runs, not every such curve was filed as active; the % refers to the signal ratio)
Chain of Bile acid receptor (Homo sapiens) (Q96RI1 whole entry, looked up): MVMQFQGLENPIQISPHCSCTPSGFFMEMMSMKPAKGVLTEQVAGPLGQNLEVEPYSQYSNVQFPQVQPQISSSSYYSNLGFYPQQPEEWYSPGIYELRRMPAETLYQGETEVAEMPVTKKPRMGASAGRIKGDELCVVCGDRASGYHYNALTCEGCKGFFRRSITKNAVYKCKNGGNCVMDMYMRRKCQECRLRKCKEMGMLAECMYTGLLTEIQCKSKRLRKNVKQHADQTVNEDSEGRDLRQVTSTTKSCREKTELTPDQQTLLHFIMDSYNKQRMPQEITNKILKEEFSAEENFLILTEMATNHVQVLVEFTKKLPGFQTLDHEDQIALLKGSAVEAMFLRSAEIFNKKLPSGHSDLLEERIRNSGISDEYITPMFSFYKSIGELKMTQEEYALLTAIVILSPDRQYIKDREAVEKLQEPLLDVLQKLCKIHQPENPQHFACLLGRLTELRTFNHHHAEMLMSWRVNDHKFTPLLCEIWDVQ
Outline: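 FRET fluorescence after 2 h room-temperature LiveBLAzer loading gives the readout. Prior step: FXR-bla HEK 293T cells, seeded and incubated 5 h, received test compounds plus 50 uM final CDCA for 16 h at 37 °C.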

[14] = target: Bile acid receptor (Homo sapiens) (UniProt Q96RI1); experiment: qHTS assay to identify small molecule agonists of the farnesoid-X-receptor (FXR) signaling pathway (AID 743220; active = well fitted activation curve with a large enough effect in the signal ratio in the repeat runs, not every such curve was filed as active; the % refers to the signal ratio)
Outline: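 FXR-UAS-bla HEK 293T cells carrying a UAS-driven beta-lactamase reporter were plated for 5 h at 37C/5% CO2, then exposed to DMSO-dissolved Tox21 10K compounds for 16 h at 37C. A LiveBLAzer B/G FRET substrate was loaded for 2 h at room temperature before fluorescence reading.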

[15] = target: Vitamin D3 receptor (Homo sapiens) (UniProt P11473); experiment: qHTS assay to identify small molecule agonists of the vitamin D receptor (VDR) signaling pathway (AID 743222; calls by dose curve)
Chain of Vitamin D3 receptor (Homo sapiens) (P11473 whole entry, looked up): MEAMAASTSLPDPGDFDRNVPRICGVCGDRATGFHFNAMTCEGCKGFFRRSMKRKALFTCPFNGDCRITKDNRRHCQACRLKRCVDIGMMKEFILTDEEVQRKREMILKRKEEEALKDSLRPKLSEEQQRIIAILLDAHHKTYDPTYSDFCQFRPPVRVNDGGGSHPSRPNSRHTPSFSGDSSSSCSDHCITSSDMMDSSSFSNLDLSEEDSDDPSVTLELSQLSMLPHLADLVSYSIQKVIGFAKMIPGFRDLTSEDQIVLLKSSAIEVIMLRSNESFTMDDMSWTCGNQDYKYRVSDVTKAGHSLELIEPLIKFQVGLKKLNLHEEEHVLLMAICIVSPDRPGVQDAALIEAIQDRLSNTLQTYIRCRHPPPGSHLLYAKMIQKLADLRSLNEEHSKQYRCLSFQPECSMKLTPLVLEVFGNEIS
Outline: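 Following 4 h attachment at 37C, VDR-bla cells (2,000 per well) received DMSO-dissolved compounds or controls. After 16 h incubation, LiveBLAzer B/G FRET substrate was added and fluorescence read 2 h later at room temperature.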

[16] = target: Vitamin D3 receptor (Homo sapiens) (UniProt P11473); experiment: qHTS assay to identify small molecule antagonists of the vitamin D receptor (VDR) signaling pathway (AID 743223; active = well fitted inhibition curve with a large enough effect in the signal ratio in the repeat runs, not every such curve was filed as active; the % refers to the signal ratio)
Outline: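 Cells carrying a VDR-driven beta-lactamase reporter (VDR-bla) were co-treated with compound and 3 nM final 1alpha,25-dihydroxyvitamin D3 for 16 h at 37C; reporter activity was measured as FRET substrate fluorescence after 2 h at room temperature.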

[17] = qHTS assay for small molecule activators of the heat shock response signaling pathway - cell viability counter screen (AID 743209); note: nearly all actives have a fitted effect of over 50% in size
Outline: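 Same-well multiplex: after 2.5 h room-temperature incubation with LiveBLAzer B/G substrate and fluorescence reading, CellTiter-Glo reagent was added to HSE-bla HeLa cells that had received compound for 5 h at 37 C; luminescence read after 30 min.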

[18] = qHTS assay to identify small molecule agonists of the farnesoid-X-receptor (FXR) signaling pathway - cell viability counter screen (AID 743218); note: nearly all actives have a fitted effect of over 45% in size
Outline: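 Readout: CellTiter-Glo luminescence, 30 min RT, multiplexed after the FXR-bla FRET reading. HEK 293T FXR-UAS-bla cells received compound 5 h post-plating and were incubated 16 h at 37 C.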

[19] = qHTS assay to identify small molecule antagonists of the vitamin D receptor (VDR) signaling pathway - cell viability counter screen (AID 743225); note: nearly all actives have a fitted effect of over 50% in size
Outline: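 HEK293T VDR-bla; cpd + 1a,25-(OH)2D3 3 nM final, 16 h 37C/5% CO2; B/G FRET substrate 2 h RT; then CellTiter-Glo 30 min RT, luminescence.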

[20] = qHTS assay for small molecule activators of the heat shock response signaling pathway (AID 743210; active = well fitted activation curve with a large enough effect in the signal ratio in the repeat runs, with a control signal flat, not every such curve was filed as active; the % refers to the signal ratio; note: series mostly up to about 63 µM)
Outline: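 Heat shock element–beta-lactamase HeLa reporter cells; qHTS with compounds for 5 h at 37 C; detection by FRET substrate fluorescence after 2.5 h at RT.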

Measured: Potency

ClCCBr
not listed: [13] | [14] | [15] | [16] | [17] | [18] | [19] | [20]
inactive: all other assays above

CCCCCCCCCCCC#N
not listed: [1] | [17] | [18] | [19] | [20]
inactive: all other assays above

O=NN1CCCCCCC1
not listed: [1] | [8] | [10] | [15] | [16] | [20]
inactive: all other assays above

[N-]=[N+]=[N-]
not listed: [1] | [5] | [13] | [14] | [19]
inactive: all other assays above

CCOP(OCC)OCC
not listed: [1] | [8] | [10] | [15] | [16] | [20]
inactive: all other assays above

CCC12COCN1COC2
not listed: [1] | [13] | [14] | [17]
inactive: all other assays above

CC(C)C#N
not listed: [1] | [13] | [14] | [15] | [16] | [17] | [19] | [20]
inactive: all other assays above

CCCCCCCCCl
not listed: [1] | [18] | [20]
inactive: all other assays above

C1CN2CCN1CC2
not listed: [1] | [8] | [10] | [13] | [14] | [17] | [20]
inactive: all other assays above

Cc1ccc([N+](=O)[O-])cc1C
not listed: [1] | [18]
inactive: all other assays above

Cc1[nH]c(=O)n(C(C)(C)C)c(=O)c1Cl
not listed: [1] | [8] | [10] | [15] | [16] | [17] | [18]
inactive: all other assays above

O=S(=O)(c1ccc(Cl)cc1)c1cc(Cl)c(Cl)cc1Cl
not listed: [1] | [3] | [17] | [18] | [20]
inactive: all other assays above

CNC(=O)Oc1ccccc1OC(C)C
not listed: [1] | [3] | [13] | [14]
inactive: all other assays above

Nc1ccc(Oc2ccc(N)cc2)cc1
not listed: [1] | [13] | [14] | [15] | [16]
inactive: all other assays above

CN=C=S
not listed: [1] | [19] | [20]
inactive: all other assays above

CCNc1nc(NC(C)C)nc(SC)n1
not listed: [1] | [13] | [14] | [17] | [18] | [20]
inactive: all other assays above

CN(N=O)c1ccccc1
not listed: [1] | [20]
inactive: all other assays above

Clc1ccc(Cl)cc1
not listed: [1] | [13] | [14] | [18] | [19]
inactive: all other assays above

ClCc1cccnc1
not listed: [1] | [18]
inactive: all other assays above
